# Laboratory results as given in the supplement of paper PMC6411743.
# ± gives the standard deviation of the averaged measurements. The full data set covers some 6,500 targets. This sample favours those with the largest changes.
# Compound: Nc1ncnc2c1ncn2[C@@H]1O[C@H](COP(=O)(O)OP(=O)(O)OP(=O)(O)O)[C@@H](O)[C@H]1O [adenosine triphosphate]
# Experiment: NP40-soluble protein abundance relative to vehicle (solubility fold change) (ratio); higher = more soluble protein in presence of ATP
# Summary of the method: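 Eight concentrations, 0.1 to 10 mM, were tested on Jurkat crude lysate for 10 min at room temperature and then 3 min at 37 °C, in three independent experiments. The lysate was solubilised with 0.8% NP40 and benzonase, ultracentrifuged, and the supernatant TMT-labelled for LC-MS/MS. Each value is the fold change against the detergent-processed vehicle in its own replicate, from vsn-normalised intensities.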
# Chain of UniProt Q8WYP5 (Q8WYP5 whole entry): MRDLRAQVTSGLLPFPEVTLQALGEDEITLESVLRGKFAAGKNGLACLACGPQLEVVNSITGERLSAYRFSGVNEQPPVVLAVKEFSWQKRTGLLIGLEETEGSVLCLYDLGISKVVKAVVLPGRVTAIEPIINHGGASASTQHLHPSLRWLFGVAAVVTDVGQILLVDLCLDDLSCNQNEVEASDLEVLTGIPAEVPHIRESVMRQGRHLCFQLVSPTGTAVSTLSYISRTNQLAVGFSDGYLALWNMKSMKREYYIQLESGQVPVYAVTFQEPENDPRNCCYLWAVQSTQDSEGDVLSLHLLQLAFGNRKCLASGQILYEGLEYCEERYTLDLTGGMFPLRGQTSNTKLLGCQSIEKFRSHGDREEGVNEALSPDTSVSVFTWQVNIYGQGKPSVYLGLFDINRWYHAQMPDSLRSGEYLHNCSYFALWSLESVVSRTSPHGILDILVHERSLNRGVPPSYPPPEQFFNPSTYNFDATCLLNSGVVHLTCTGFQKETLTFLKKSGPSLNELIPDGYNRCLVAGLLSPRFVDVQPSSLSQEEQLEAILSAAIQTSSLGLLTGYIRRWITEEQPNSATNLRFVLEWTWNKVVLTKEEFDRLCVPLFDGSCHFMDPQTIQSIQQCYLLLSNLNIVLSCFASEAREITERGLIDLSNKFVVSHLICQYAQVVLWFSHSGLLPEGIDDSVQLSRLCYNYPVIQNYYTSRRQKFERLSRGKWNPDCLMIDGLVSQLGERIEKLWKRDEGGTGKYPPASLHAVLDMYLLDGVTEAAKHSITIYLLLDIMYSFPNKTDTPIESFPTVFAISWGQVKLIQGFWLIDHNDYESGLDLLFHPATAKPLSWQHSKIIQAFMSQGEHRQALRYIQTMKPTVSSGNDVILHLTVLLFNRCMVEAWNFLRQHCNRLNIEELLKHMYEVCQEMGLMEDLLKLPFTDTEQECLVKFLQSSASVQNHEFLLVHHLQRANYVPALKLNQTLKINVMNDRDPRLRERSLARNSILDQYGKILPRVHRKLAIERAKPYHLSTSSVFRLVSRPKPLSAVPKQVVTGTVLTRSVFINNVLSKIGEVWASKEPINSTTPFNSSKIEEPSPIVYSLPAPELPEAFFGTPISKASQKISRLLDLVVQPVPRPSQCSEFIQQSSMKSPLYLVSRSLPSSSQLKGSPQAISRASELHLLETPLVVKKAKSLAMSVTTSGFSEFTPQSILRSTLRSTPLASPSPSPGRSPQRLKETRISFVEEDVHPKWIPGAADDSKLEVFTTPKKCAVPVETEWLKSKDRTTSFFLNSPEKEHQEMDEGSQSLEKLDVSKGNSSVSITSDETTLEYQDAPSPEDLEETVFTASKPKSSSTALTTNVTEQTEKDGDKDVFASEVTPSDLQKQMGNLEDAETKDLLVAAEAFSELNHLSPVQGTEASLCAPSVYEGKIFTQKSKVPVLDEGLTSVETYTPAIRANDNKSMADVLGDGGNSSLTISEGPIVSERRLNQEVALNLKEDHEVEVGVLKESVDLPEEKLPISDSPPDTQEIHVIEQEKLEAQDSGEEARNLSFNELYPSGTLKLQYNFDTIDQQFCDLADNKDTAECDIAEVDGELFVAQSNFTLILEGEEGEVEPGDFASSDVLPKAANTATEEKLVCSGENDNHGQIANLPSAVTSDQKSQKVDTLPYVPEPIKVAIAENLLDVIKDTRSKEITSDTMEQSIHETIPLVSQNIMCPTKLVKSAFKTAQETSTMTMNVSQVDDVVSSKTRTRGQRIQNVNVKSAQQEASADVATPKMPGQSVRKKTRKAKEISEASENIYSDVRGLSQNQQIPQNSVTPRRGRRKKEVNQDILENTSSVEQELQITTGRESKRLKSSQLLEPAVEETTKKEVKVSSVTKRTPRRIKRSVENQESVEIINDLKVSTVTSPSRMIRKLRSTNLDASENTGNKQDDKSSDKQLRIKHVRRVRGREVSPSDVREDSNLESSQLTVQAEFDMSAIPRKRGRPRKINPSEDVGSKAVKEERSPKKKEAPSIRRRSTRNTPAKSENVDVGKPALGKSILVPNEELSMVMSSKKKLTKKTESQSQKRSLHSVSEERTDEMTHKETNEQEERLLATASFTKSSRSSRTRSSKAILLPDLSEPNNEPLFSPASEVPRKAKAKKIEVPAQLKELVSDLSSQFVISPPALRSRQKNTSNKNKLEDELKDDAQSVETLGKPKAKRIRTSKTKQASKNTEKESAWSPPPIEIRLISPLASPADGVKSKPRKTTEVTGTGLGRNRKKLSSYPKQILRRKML
# Chain of UniProt Q92576 (Q92576 whole entry): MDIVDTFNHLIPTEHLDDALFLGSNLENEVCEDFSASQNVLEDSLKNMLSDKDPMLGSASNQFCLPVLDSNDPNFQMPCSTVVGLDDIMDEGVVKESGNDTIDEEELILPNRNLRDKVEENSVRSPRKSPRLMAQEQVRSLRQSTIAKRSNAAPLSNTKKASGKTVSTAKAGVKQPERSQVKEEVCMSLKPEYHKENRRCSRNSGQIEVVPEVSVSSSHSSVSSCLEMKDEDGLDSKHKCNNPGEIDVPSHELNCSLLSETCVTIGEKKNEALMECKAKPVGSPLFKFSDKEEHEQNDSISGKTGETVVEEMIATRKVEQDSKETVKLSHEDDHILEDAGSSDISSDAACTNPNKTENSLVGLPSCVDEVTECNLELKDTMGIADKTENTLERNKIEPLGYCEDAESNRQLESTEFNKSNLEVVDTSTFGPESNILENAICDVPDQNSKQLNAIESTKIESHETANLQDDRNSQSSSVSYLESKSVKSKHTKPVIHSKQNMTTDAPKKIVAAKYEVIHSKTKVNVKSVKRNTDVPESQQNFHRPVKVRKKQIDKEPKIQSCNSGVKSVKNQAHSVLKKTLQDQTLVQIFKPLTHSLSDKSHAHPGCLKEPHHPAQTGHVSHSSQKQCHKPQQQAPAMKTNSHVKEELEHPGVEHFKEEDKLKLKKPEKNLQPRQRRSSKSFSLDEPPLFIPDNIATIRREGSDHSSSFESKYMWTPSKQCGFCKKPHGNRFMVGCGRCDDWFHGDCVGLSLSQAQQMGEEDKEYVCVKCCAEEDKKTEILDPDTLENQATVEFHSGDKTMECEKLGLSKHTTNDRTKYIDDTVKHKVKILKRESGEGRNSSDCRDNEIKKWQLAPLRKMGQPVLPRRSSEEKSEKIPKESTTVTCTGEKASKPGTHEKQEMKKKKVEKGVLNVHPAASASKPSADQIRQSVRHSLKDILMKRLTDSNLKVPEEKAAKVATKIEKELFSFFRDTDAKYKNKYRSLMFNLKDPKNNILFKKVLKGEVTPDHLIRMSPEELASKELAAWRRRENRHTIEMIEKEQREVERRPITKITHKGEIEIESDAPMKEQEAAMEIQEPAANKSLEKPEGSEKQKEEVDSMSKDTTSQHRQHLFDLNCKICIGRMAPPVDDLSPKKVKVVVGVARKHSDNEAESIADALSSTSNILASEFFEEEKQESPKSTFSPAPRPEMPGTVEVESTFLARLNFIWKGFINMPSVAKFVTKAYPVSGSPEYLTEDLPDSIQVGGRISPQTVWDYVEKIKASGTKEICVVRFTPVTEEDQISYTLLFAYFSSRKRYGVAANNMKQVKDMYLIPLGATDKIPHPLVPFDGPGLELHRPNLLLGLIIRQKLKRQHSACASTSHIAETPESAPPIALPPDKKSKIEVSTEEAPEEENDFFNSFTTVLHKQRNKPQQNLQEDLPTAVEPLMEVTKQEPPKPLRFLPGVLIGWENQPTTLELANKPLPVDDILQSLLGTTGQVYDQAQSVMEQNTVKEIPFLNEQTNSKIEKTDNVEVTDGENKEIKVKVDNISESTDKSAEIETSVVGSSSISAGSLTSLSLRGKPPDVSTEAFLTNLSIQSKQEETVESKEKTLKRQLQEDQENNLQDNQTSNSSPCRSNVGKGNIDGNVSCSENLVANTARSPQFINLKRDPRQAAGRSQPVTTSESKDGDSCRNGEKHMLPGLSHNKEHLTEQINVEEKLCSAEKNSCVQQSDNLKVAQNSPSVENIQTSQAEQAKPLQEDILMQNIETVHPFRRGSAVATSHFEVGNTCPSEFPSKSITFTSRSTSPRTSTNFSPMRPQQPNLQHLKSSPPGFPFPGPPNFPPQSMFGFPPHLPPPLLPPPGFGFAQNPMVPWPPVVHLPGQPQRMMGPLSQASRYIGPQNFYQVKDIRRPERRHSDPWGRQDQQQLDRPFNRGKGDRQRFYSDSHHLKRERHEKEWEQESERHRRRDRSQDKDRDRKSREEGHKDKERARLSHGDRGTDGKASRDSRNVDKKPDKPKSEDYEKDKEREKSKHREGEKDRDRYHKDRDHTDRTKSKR
Target,NP40-soluble protein abundance (concentration: 1mM),NP40-soluble protein abundance (concentration: 2mM),NP40-soluble protein abundance (concentration: 4mM),NP40-soluble protein abundance (concentration: 6mM),NP40-soluble protein abundance (concentration: 8mM),NP40-soluble protein abundance (concentration: 10mM)
UniProt Q92576|Q92576-2,1.05 ± 0.052,1.07 ± 0.056,1.12 ± 0.051,1.22 ± 0.11,1.2 ± 0.048,1.24 ± 0.073
UniProt Q96II8|Q96II8-2|Q96II8-4,1.17 ± 0.11,1.21 ± 0.057,1.2 ± 0.035,1.22 ± 0.078,1.17 ± 0.068,1.21 ± 0.034
UniProt Q8WYP5|Q8WYP5-2|Q8WYP5-3,1.13 ± 0.037,1.16 ± 0.048,1.28 ± 0.079,1.38 ± 0.096,1.42 ± 0.12,1.53 ± 0.13
UniProt Q96B36|Q96B36-3,0.861 ± 0.098,0.826 ± 0.085,0.765 ± 0.029,0.826 ± 0.091,0.747 ± 0.071,0.693 ± 0.12
